Source: the supplement of paper PMC4206461
Unmarked numbers belong to inactive results.

tested on: Pseudomonas aeruginosa PA14 wild type; test: respiration area under curve with compound as sole nitrogen source, 24 h (OmniLog AUC (arbitrary units)); higher = more respiration / better utilisation as nitrogen source, active = 2000 or more
Experimental: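 Biolog Phenotype MicroArray plates PM6-PM8: each di/tripeptide is the sole nitrogen source (IF-0 medium with succinate/ferric citrate and dye mix A). Tetrazolium reduction was read in the OmniLog every 15 min for 24 h at 37°C and summarised as area under the respiration curve (arbitrary units). The paper counts values below 2000 as no respiration and above 8000 as solid respiration. Replicate datasets are averaged.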

| SMILES | respiration area under curve |
| --- | --- |
| CC(C)C[C@H](N)C(=O)NCC(=O)O (plate: PM6) | 8220 (active) |
| CC[C@H](C)[C@H](NC(=O)[C@@H](N)Cc1ccc(O)cc1)C(=O)O (plate: PM8) | 6790 (active) |
| NC(N)=NCCC[C@H](N)C(=O)N[C@@H](Cc1c[nH]c2ccccc12)C(=O)O (plate: PM6) | 8730 (active) |
| CC(C)C[C@H](NC(=O)CN)C(=O)O (plate: PM6) | 1880 |
| NC(N)=NCCC[C@H](N)C(=O)N[C@@H](Cc1ccccc1)C(=O)O (plate: PM6) | 9420 (active) |
| N[C@@H](Cc1ccc(O)cc1)C(=O)N[C@@H](Cc1ccc(O)cc1)C(=O)O (plate: PM7) | 7080 (active) |
| C[C@H](N)C(=O)N[C@@H](C)C(=O)O (plate: PM6) | 8430 (active) |
| CC[C@H](C)[C@H](NC(=O)[C@@H](N)CC(C)C)C(=O)O (plate: PM6) | 6260 (active) |
| CC[C@H](C)[C@H](N)C(=O)N[C@@H](CO)C(=O)O (plate: PM6) | 6110 (active) |
| N[C@@H](Cc1c[nH]c2ccccc12)C(=O)N[C@@H](CC(=O)O)C(=O)O (plate: PM7) | 446 |
| C[C@@H](O)[C@H](N)C(=O)N[C@@H](CCC(=O)O)C(=O)O (plate: PM7) | 7240 (active) |
| CSCCC(N)C(=O)NC(CCCN=C(N)N)C(=O)O (stereo not given) (plate: PM7) | 14600 (active) |
| N[C@@H](CO)C(=O)NCC(=O)O (plate: PM7) | 8430 (active) |
| C[C@H](N)C(=O)N[C@@H](CCC(=O)O)C(=O)O (plate: PM6) | 7840 (active) |
| CC[C@H](C)[C@H](N)C(=O)N[C@@H](C)C(=O)O (plate: PM6) | 5290 (active) |
| O=C(O)CNC(=O)[C@@H]1CCCN1 (plate: PM7) | 10100 (active) |
| C[C@@H](O)[C@H](N)C(=O)N[C@@H](CCCN=C(N)N)C(=O)O (plate: PM7) | 15400 (active) |
| CC(C)C[C@@H](N)C(=O)N[C@@H](Cc1ccc(O)cc1)C(=O)O (plate: PM8) | 36.8 |
| CSCC[C@H](NC(=O)[C@@H](N)CCCN=C(N)N)C(=O)O (plate: PM6) | 10500 (active) |
| C[C@H](N)C(=O)N[C@@H](CC(N)=O)C(=O)O (plate: PM6) | 8960 (active) |

| SMILES | respiration area under curve |
| --- | --- |
| CC[C@H](C)[C@H](N)C(=O)N[C@H](C(=O)O)C(C)C (plate: PM6) | 6570 (active) |
| NCC(=O)N1CCC[C@H]1C(=O)O (plate: PM6) | 9130 (active) |
| N[C@@H](CCC(=O)O)C(=O)N[C@@H](CC(=O)O)C(=O)O (plate: PM6) | 12 |
| CC[C@H](C)[C@H](N)C(=O)N[C@@H](CC(C)C)C(=O)O (plate: PM8) | 6290 (active) |
| CC(C)[C@H](N)C(=O)N[C@@H](CCC(=O)O)C(=O)O (plate: PM8) | 5380 (active) |
| CC(C)[C@H](N)C(=O)N[C@@H](CC(N)=O)C(=O)O (plate: PM7) | 12300 (active) |
| NCC(=O)N[C@@H](Cc1ccccc1)C(=O)O (plate: PM6) | 2760 (active) |
| CC(C)C[C@@H](N)C(=O)NCC(=O)O (plate: PM8) | 0.4 |
| NC(N)=NCCC[C@H](N)C(=O)N[C@@H](CO)C(=O)O (plate: PM6) | 9350 (active) |
| CC(C)C[C@H](NC(=O)[C@@H](N)CO)C(=O)O (plate: PM7) | 7960 (active) |
| C[C@H](O)[C@@H](NC(=O)CN)C(=O)O (plate: PM8) | 0 |
| CC[C@H](C)[C@H](N)C(=O)N[C@@H](Cc1ccccc1)C(=O)O (plate: PM6) | 2830 (active) |
| NCC(=O)N[C@@H](Cc1ccc(O)cc1)C(=O)O (plate: PM6) | 2560 (active) |
| N[C@@H](CCC(=O)O)C(=O)N[C@@H](CCC(=O)O)C(=O)O (plate: PM6) | 248 |
| N[C@@H](CC(=O)O)C(=O)N[C@@H](Cc1c[nH]c2ccccc12)C(=O)O (plate: PM6) | 2310 (active) |
| CC(C)C[C@H](NC(=O)[C@H](CC(C)C)NC(=O)[C@@H](N)CC(C)C)C(=O)O (plate: PM8) | 5700 (active) |
| CC(C)C[C@H](N)C(=O)N[C@@H](C)C(=O)O (plate: PM6) | 9330 (active) |
| CC[C@H](C)[C@H](NC(=O)[C@@H](N)CCCN=C(N)N)C(=O)O (plate: PM6) | 9540 (active) |
| C[C@H](N)C(=O)N[C@@H](Cc1ccc(O)cc1)C(=O)O (plate: PM6) | 6830 (active) |
| CSCC[C@H](NC(=O)[C@@H](N)CO)C(=O)O (plate: PM7) | 4420 (active) |
